Results from the OligoGym collection.

These sequences were tested against BOLA1 (assay: pooled miR-30 sensor sort-seq; sequence = guide strand). Conditions: shRNA.
Also: reference of the scale not given here.

Question: For TGATTCTTCTCTTTTCTCGGGT, which sensor-assay potency score (higher = more potent) is on record?
Answer: Its sensor-assay potency score (higher = more potent) is 0.0423.

Question: Which sensor-assay potency score (higher = more potent) does the source give for TAGGGGGCTCAGTCCCTCGAAA here?
Answer: The sensor-assay potency score (higher = more potent) was -1.29.

Question: How did the sensor-assay potency score (higher = more potent) turn out when TTGACCTGAAGCAAGTTGCTAT was run?
Answer: Its sensor-assay potency score (higher = more potent) is -0.107.

Question: Which sensor-assay potency score (higher = more potent) does the source give for TAGTGAGTGATTCTTCTCTTTT here?
Answer: The sensor-assay potency score (higher = more potent) was -0.956.

Question: How did the sensor-assay potency score (higher = more potent) turn out when TTCTTGTTCCCACCCAGGCATG was run?
Answer: The sensor-assay potency score (higher = more potent) was -1.63.

Question: Which sensor-assay potency score (higher = more potent) does the source give for TTGCGAAGCTCTAGCACCTCGG here?
Answer: The sensor-assay potency score (higher = more potent) was -0.666.

Question: With TGCGAAGCTCTAGCACCTCGGG as the sequence, how does the sensor-assay potency score (higher = more potent) read?
Answer: Its sensor-assay potency score (higher = more potent) is -1.19.

What follows are sequences tested against BOP1 in the same assay as above. Conditions: shRNA.

Question: How did the sensor-assay potency score (higher = more potent) turn out when TTCCTGGATGAAGCGTCCGTAG was run?
Answer: Its sensor-assay potency score (higher = more potent) is -1.83.

Question: Which sensor-assay potency score (higher = more potent) does the source give for TCTACATTCACCCTCATCTTGC here?
Answer: Its sensor-assay potency score (higher = more potent) is -0.893.

Question: With TTGATGGCGTGCACCATGCGAG as the sequence, how does the sensor-assay potency score (higher = more potent) read?
Answer: Its sensor-assay potency score (higher = more potent) is -1.27.

Question: How did the sensor-assay potency score (higher = more potent) turn out when TTGCTATCGTAGCTCCCACAGA was run?
Answer: Its sensor-assay potency score (higher = more potent) is -1.14.

Question: TTCGTCATCATCCTCACTGCTG was tested. Which sensor-assay potency score (higher = more potent) did it give?
Answer: The sensor-assay potency score (higher = more potent) was 0.313.

Question: ATCCAGGTCAAACCACACCAGC was tested. Which sensor-assay potency score (higher = more potent) did it give?
Answer: The sensor-assay potency score (higher = more potent) was -1.99.

Question: AGGATCGTCCATCTTGTCCAGG was tested. Which sensor-assay potency score (higher = more potent) did it give?
Answer: The sensor-assay potency score (higher = more potent) was -2.16.

Question: Which sensor-assay potency score (higher = more potent) does the source give for TTGTACACCATGCCATGGCAGA here?
Answer: Its sensor-assay potency score (higher = more potent) is -1.35.

Question: Which sensor-assay potency score (higher = more potent) does the source give for TTGACGGGCACCAGCAAGGGGT here?
Answer: Its sensor-assay potency score (higher = more potent) is -1.16.

Question: How did the sensor-assay potency score (higher = more potent) turn out when TCAAACCACACCAGCTTGCTAT was run?
Answer: The sensor-assay potency score (higher = more potent) was -1.16.

Question: TAGTCAGGATCGTCCATCTTGT was tested. Which sensor-assay potency score (higher = more potent) did it give?
Answer: The sensor-assay potency score (higher = more potent) was -0.541.

Question: For TTGGGCATCAGCTTCTTGGTGA, which sensor-assay potency score (higher = more potent) is on record?
Answer: Its sensor-assay potency score (higher = more potent) is 0.503.

These sequences were tested against BRAP in the same assay as above. Conditions: shRNA.

Question: How did the sensor-assay potency score (higher = more potent) turn out when TAAATATGAATACTCTAACTGT was run?
Answer: Its sensor-assay potency score (higher = more potent) is -0.208.

Question: Which sensor-assay potency score (higher = more potent) does the source give for TTTAGCTGAGTGCACTTTCTTT here?
Answer: Its sensor-assay potency score (higher = more potent) is -0.371.

Question: TAGGAGATCATTTAGTTTGTGC was tested. Which sensor-assay potency score (higher = more potent) did it give?
Answer: Its sensor-assay potency score (higher = more potent) is 0.0397.

Question: TCTTCTATTGAGTTGAACTGGC was tested. Which sensor-assay potency score (higher = more potent) did it give?
Answer: Its sensor-assay potency score (higher = more potent) is -0.232.

Question: TGACATACCGTCCACATCCTAT was tested. Which sensor-assay potency score (higher = more potent) did it give?
Answer: Its sensor-assay potency score (higher = more potent) is -1.06.

Question: With TAATCGCTACTTTCTCTCCTGG as the sequence, how does the sensor-assay potency score (higher = more potent) read?
Answer: Its sensor-assay potency score (higher = more potent) is -0.199.

Question: TTAGTAAATATGAATACTCTAA was tested. Which sensor-assay potency score (higher = more potent) did it give?
Answer: The sensor-assay potency score (higher = more potent) was -0.689.

Question: How did the sensor-assay potency score (higher = more potent) turn out when TTTTACTTGCAACCAGTCGATG was run?
Answer: Its sensor-assay potency score (higher = more potent) is -1.46.

Question: Which sensor-assay potency score (higher = more potent) does the source give for TTCTCTATCCGAACTATCTTGT here?
Answer: The sensor-assay potency score (higher = more potent) was -0.12.

Question: AAAACTATCCGCATCAGCCTGT was tested. Which sensor-assay potency score (higher = more potent) did it give?
Answer: Its sensor-assay potency score (higher = more potent) is 0.418.

Question: For TTTCTTTCCACAGACTGCTTTT, which sensor-assay potency score (higher = more potent) is on record?
Answer: The sensor-assay potency score (higher = more potent) was -0.773.

Question: How did the sensor-assay potency score (higher = more potent) turn out when TTTCCTGAACACCACACTCAAA was run?
Answer: The sensor-assay potency score (higher = more potent) was -1.71.

What follows are sequences tested against BRD2 in the same assay as above. Conditions: shRNA.

Question: With TGCAGTAACAGCAAGGAGCGGG as the sequence, how does the sensor-assay potency score (higher = more potent) read?
Answer: Its sensor-assay potency score (higher = more potent) is -0.301.

Question: For TTTGGGATTGGACACCTCCGGG, which sensor-assay potency score (higher = more potent) is on record?
Answer: Its sensor-assay potency score (higher = more potent) is -1.12.

Question: Which sensor-assay potency score (higher = more potent) does the source give for TAGGACAATATCATCAGTGGGC here?
Answer: Its sensor-assay potency score (higher = more potent) is 0.486.

Question: Which sensor-assay potency score (higher = more potent) does the source give for TTGTTTTCAAGTCTCCTCTTAA here?
Answer: Its sensor-assay potency score (higher = more potent) is -0.54.

Question: How did the sensor-assay potency score (higher = more potent) turn out when TTCTCATTCGCTTTCTTGGGGG was run?
Answer: Its sensor-assay potency score (higher = more potent) is -0.27.

Question: For TACATCAGCAGCAAACTCCTGT, which sensor-assay potency score (higher = more potent) is on record?
Answer: The sensor-assay potency score (higher = more potent) was 0.587.

Question: With TAATTTTGTGATAATCCGGTAG as the sequence, how does the sensor-assay potency score (higher = more potent) read?
Answer: The sensor-assay potency score (higher = more potent) was 0.162.

Question: For TTGGATTATATGCACAACTCGG, which sensor-assay potency score (higher = more potent) is on record?
Answer: Its sensor-assay potency score (higher = more potent) is -1.15.

Question: Which sensor-assay potency score (higher = more potent) does the source give for TTATTTACAAGTTAGAATCAAC here?
Answer: The sensor-assay potency score (higher = more potent) was -0.816.
